Where a name gives a salt, the structure may show the parent alone.
Legend:
Details in all cases: treatment time: 24 h
A549-ACTB-RAB5A [1] = test: phenotypically active (imaging signature differs from DMSO and reproducible) at any of 0.3-9 uM (binary (1 = active, 0 = inactive)); higher = active
In short: (§1)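 Live-cell features were measured per well and normalised to solvent control wells after fifteen gene-edited A549, HepG2 and WPMY1 reporter lines had been treated for 24 h at 0.3, 1, 3 or 9 µM in four wells each. A condition was deviating when ≥3 of 4 wells sat beyond the 95th percentile of control Euclidean distances. It was reproducible when the median replicate Pearson correlation exceeded the 95th percentile of non-replicates. Phenotypic activity demanded both.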

A549-CANX-COX4 = test: as above
In short: as §1

A549-GM130-SQSTM1 [2] = test: as above
In short: as §1

A549-TP53BP1-CLTA [3] = test: as above
In short: as §1

A549-TUBA1B-RELA [4] = test: as above
In short: as §1

HepG2-ACTB-RAB5A = test: as above
In short: as §1

HepG2-CANX-COX4 = test: as above
In short: as §1

HepG2-GM130-SQSTM1 = test: as above
In short: as §1

HepG2-TP53BP1-CLTA [5] = test: as above
In short: as §1

HepG2-TUBA1B-RELA = test: as above
In short: as §1

WPMY1-ACTB-RAB5A = test: as above
In short: as §1

WPMY1-CANX-COX4 = test: as above
In short: as §1

WPMY1-GM130-SQSTM1 = test: as above
In short: as §1

WPMY1-TP53BP1-CLTA = test: as above
In short: as §1

WPMY1-TUBA1B-RELA = test: as above
In short: as §1

A549-ACTB-RAB5A [6] = test: lowest phenotypically active concentration; higher = less potent
In short: as §1

A549-GM130-SQSTM1 [7] = test: as above
In short: as §1

A549-TP53BP1-CLTA [8] = test: as above
In short: as §1

A549-TUBA1B-RELA [9] = test: as above
In short: as §1

HepG2-TP53BP1-CLTA [10] = test: as above
In short: as §1

Structure (SMILES)	phenotypically active (A549-ACTB-RAB5A [1])	phenotypically active (A549-CANX-COX4)	phenotypically active (A549-GM130-SQSTM1 [2])	phenotypically active (A549-TP53BP1-CLTA [3])	phenotypically active (A549-TUBA1B-RELA [4])	phenotypically active (HepG2-ACTB-RAB5A)	phenotypically active (HepG2-CANX-COX4)	phenotypically active (HepG2-GM130-SQSTM1)	phenotypically active (HepG2-TP53BP1-CLTA [5])	phenotypically active (HepG2-TUBA1B-RELA)	phenotypically active (WPMY1-ACTB-RAB5A)	phenotypically active (WPMY1-CANX-COX4)	phenotypically active (WPMY1-GM130-SQSTM1)	phenotypically active (WPMY1-TP53BP1-CLTA)	phenotypically active (WPMY1-TUBA1B-RELA)	lowest phenotypically active concentration (A549-ACTB-RAB5A [6]) [µM]	lowest phenotypically active concentration (A549-GM130-SQSTM1 [7]) [µM]	lowest phenotypically active concentration (A549-TP53BP1-CLTA [8]) [µM]	lowest phenotypically active concentration (A549-TUBA1B-RELA [9]) [µM]	lowest phenotypically active concentration (HepG2-TP53BP1-CLTA [10]) [µM]
COC1=CC(=O)O[C@@H](/C=C/c2ccccc2)C1 [Kawain]	0 (inactive)	0 (inactive)	0 (inactive)	0 (inactive)	0 (inactive)	0 (inactive)	0 (inactive)	0 (inactive)	0 (inactive)	0 (inactive)	0 (inactive)	0 (inactive)	0 (inactive)	0 (inactive)	0 (inactive)					
C=C[C@]12CN(C)[C@@H]3[C@H]4CO[C@H](C[C@H]41)[C@]1(C(=O)Nc4ccccc41)[C@@H]32 [Gelsemine]	0 (inactive)	0 (inactive)	0 (inactive)	0 (inactive)	0 (inactive)	0 (inactive)	0 (inactive)	0 (inactive)	0 (inactive)	0 (inactive)	0 (inactive)	0 (inactive)	0 (inactive)	0 (inactive)	0 (inactive)					
O=C1C[C@@H]2OCC=C3CN4CC[C@]56c7ccccc7N1[C@H]5[C@H]2[C@H]3C[C@H]46 [Strychnine]	1 (active)	0 (inactive)	0 (inactive)	0 (inactive)	0 (inactive)	0 (inactive)	0 (inactive)	0 (inactive)	0 (inactive)	0 (inactive)	0 (inactive)	0 (inactive)	0 (inactive)	0 (inactive)	0 (inactive)	9				
C[C@@]1(CO)[C@H](O)CC[C@@]2(C)[C@H]1CC[C@H]1C[C@@H]3C[C@@]12CC[C@]3(O)CO [Aphidicolin]	1 (active)	1 (active)	1 (active)	1 (active)	1 (active)	1 (active)	1 (active)	1 (active)	1 (active)	1 (active)	1 (active)	1 (active)	1 (active)	1 (active)	1 (active)	≤ 0.3	≤ 0.3	≤ 0.3	≤ 0.3	≤ 0.3
CCN(C)C(=O)Oc1cccc([C@H](C)N(C)C)c1 [rivastigmine]	0 (inactive)	0 (inactive)	0 (inactive)	0 (inactive)	0 (inactive)	0 (inactive)	0 (inactive)	0 (inactive)	0 (inactive)	0 (inactive)	0 (inactive)	0 (inactive)	0 (inactive)	0 (inactive)	0 (inactive)					
C[N+]1([O-])[C@@H]2C[C@@H](OC(=O)[C@H](CO)c3ccccc3)C[C@H]1[C@@H]1O[C@@H]12 (stereo not given in full) [Genoscopolamine HBr]	0 (inactive)	0 (inactive)	0 (inactive)	0 (inactive)	0 (inactive)	0 (inactive)	0 (inactive)	0 (inactive)	0 (inactive)	0 (inactive)	0 (inactive)	0 (inactive)	0 (inactive)	0 (inactive)	0 (inactive)					
CCCN1CCC[C@@H]2Cc3n[nH]cc3C[C@H]21 [(-)-Quinpirole hydrochloride]	0 (inactive)	0 (inactive)	0 (inactive)	0 (inactive)	0 (inactive)	0 (inactive)	0 (inactive)	0 (inactive)	0 (inactive)	0 (inactive)	0 (inactive)	0 (inactive)	0 (inactive)	0 (inactive)	0 (inactive)					
CC(C)CC(N(C)C)C1(c2ccc(Cl)cc2)CCC1 (stereo not given) [sibutramine]	0 (inactive)	0 (inactive)	0 (inactive)	0 (inactive)	0 (inactive)	0 (inactive)	0 (inactive)	0 (inactive)	0 (inactive)	0 (inactive)	0 (inactive)	0 (inactive)	0 (inactive)	0 (inactive)	0 (inactive)					
COC[C@H]1OC(=O)c2coc3c2[C@@]1(C)C1=C(C3=O)[C@@H]2CCC(=O)[C@@]2(C)C[C@H]1OC(C)=O [wortmannin]	1 (active)	1 (active)	1 (active)	1 (active)	1 (active)	0 (inactive)	0 (inactive)	0 (inactive)	0 (inactive)	0 (inactive)	0 (inactive)	0 (inactive)	0 (inactive)	0 (inactive)	0 (inactive)	1	3	9	3	
CC(C)NCC(O)c1ccc(N)c(C#N)c1 (stereo not given) [Cimaterol]	0 (inactive)	0 (inactive)	0 (inactive)	0 (inactive)	0 (inactive)	0 (inactive)	0 (inactive)	0 (inactive)	0 (inactive)	0 (inactive)	0 (inactive)	0 (inactive)	0 (inactive)	0 (inactive)	0 (inactive)					
CC1=C(O)C(=O)[C@@H]2O[C@@H]2C1=O [(-)-Terreic acid]	0 (inactive)	0 (inactive)	0 (inactive)	0 (inactive)	0 (inactive)	0 (inactive)	0 (inactive)	0 (inactive)	0 (inactive)	0 (inactive)	0 (inactive)	0 (inactive)	0 (inactive)	0 (inactive)	0 (inactive)					

Source: the supplement of paper PMC7411054
